Rows were chosen to be rich in hits. Some 8.7% of all compounds tested hit in one or more screens of this group.
VACV mCherry inh: inhibitors of vaccinia virus infection (mCherry reporter signal). Vaccinia virus mCherry reporter infection, fluorescence. Potency, µM (series often up to 36.5 µM), for the others: at the highest dose activity change, negative = inhibition, most hits filed as inhibitors. actives 0.63% (n = 310,000). AID 720579; calls by dose curve; tested in A549 cells; also: nearly all actives have a fitted effect of over 35% in size
Vaccinia Venus: inhibitors of vaccinia virus (Venus reporter). Vaccinia virus Venus reporter expression, fluorescence. actives 0.46% (n = 330,000). Potency, µM (series often up to 36.5 µM), for the others: at the top dose activity change, negative = inhibition, actives largely listed as inhibitors; calls by dose curve; tested in A549 cells; also: nearly all actives have a fitted effect of over 30% in size
AMA1 RON2 block: AMA1-RON2 (P. falciparum) interaction inhibition | AlphaScreen AMA1-biotinylated RON2 peptide binding | Potency, µM (top dose mostly 58.2 µM), without a hit: top-dose activity change, negative = inhibition, hits mostly inhibitors | actives 0.2% (n = 360,000);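 also: 0% = vehicle wells and -100% = peptide control; nearly all actives have a fitted effect of over 45% in size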
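AMA1 (3D7) with his tag at 25 nM final met compounds first, then biotinylated RON2 peptide at 25 nM; detection used donor plus acceptor beads, 10 µg/mL apiece, read by AlphaScreen after 30 min at room temperature.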
Pf growth 96h: P. falciparum growth inhibition at 96 hours. Potency, µM (titrated, usually from 28.7 µM), for the others: at the top dose activity change, negative = inhibition, hits mostly inhibitors. actives 6.9% (n = 320,000). P. falciparum luciferase reporter growth, 96 h
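P. falciparum expressing integrated firefly luciferase, in erythrocytes at 2% hematocrit, 0.05% parasitemia, incubated with compounds 96 h at 37 C, 5% CO2. Growth inhibition read as loss of luminescence; two-generation exposure targets delayed-death apicoplast inhibitors.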
Pf growth 48h: P. falciparum growth inhibition at 48 hours (one generation) | AID 504832 | actives 5.9% (n = 310,000) | P. falciparum luciferase growth in erythrocytes, 48 h | Potency, µM (series often up to 28.7 µM), without a hit: at the top dose activity change, negative = inhibition, most hits filed as inhibitors
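A one-generation exposure of luciferase-tagged malaria parasites in RPMI 1640/Albumax erythrocyte culture, 37 C and 5% CO2. Inhibition is inferred from decreased luminescence after adding detection reagent.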
An asterisk follows results filed as active; i = inactive; ? = inconclusive; nt = not tested or not shown; ! = not confirmed by another sample; [ ] = remark or other dose. Unless noted, calls follow the shape of the dose curve; as a rule, active = well fitted curve in the direction sought with a large enough effect; inconclusive = small, poorly fitted or top-dose-only effect, or another doubt; inactive = no such curve, though single readings can be large; an effect the other way counts as inactive or inconclusive. Unless noted, % is scaled to controls: 0 for no effect and ±100 for the full control effect; potency is read from the fitted curve at half-maximal effect.

SMILES	VACV mCherry inh	Vaccinia Venus	AMA1 RON2 block	Pf growth 96h	Pf growth 48h
O=C1C(=O)c2ccc(-c3ccccc3)cc2-c2ccccc21	nt	nt	4%	3.7µM*	10µM*
O=C(Nc1ccccc1N1CCCC1)c1cccc(S(=O)(=O)N2CCOCC2)c1	?	-7%	-11%	?	?
COc1ccc(/C=N/NC(=O)c2nn(-c3ccc(C)c(C)c3)c(=O)c3ccccc23)cc1	nt	-8%	10%	?	13µM*
COc1cccc(/C(C#N)=C/c2c(-c3ccc(Cl)cc3)nc3c(C)cccn23)c1	nt	-22%	-29%	?	1.3µM*
O=C(Nc1ccc2ccccc2c1)c1nn(C23CC4CC(CC(C4)C2)C3)cc1Br	nt	nt	-11%	?	?
COc1c(C)cc(C(=O)C2CCCN(Cc3cccc(O)c3)C2)cc1C (stereo not given)	nt	nt	-5%	1%	12µM*
COc1cc(/C=C2\SC(=S)N(NS(=O)(=O)c3ccccc3)C2=O)cc(OC)c1OC	-18%	-19%	-8%	4%	9.3µM*
CC(=O)NC(Cc1ccc([N+](=O)[O-])cc1)C(=O)NCC(N)C(=O)c1ccccc1 (stereo not given)	i	-19%	nt	nt	nt
CNC1(C)C2CCC(C2)C1(C)C (stereo not given)	nt	nt	nt	6µM*	-12%
O=C(Cn1c(=O)c2cccn2c2cccnc21)NCc1ccccc1F	-11%	-10%	nt	nt	nt
CCOC(=O)C1CCN(c2nc3ccccc3nc2C(C#N)C(=O)OC(C)COC)CC1 (stereo not given)	-18%	-14%	-10%	?	8.3µM*
CN(C)c1ccc(O)c2c1CC1CC3[C@@H](N(C)C)C(=O)C(C(N)=O)=C(O)[C@]3(O)C(=O)C1=C2O (stereo not given in full)	-4%	-28%	?	0.33µM*	4.7µM*
CN(C)CCN(C(=O)c1ccc2ccccc2c1)c1nc2cc3c(cc2s1)OCCO3	?	-14%	-15%	60%	37%
c1ccc(OCc2nc(-c3ccncc3)no2)cc1	-1%	12%	22%	12µM*	70%
CCn1c(-c2cccc(OC)c2)nc2cc(NC(C)=O)cc(C(=O)N3CCCC(C(C)=O)C3)c21 (stereo not given)	-16%	-9%	nt	nt	nt
O=C(CCCNC(=O)c1ccc(Cl)cc1)Nc1ncccc1O	nt	nt	19%	8.3µM*	?
O=C(c1cccnc1)C1CCCN(Cc2nc(-c3cnccn3)no2)C1 (stereo not given)	nt	nt	4%	-5%	32%
CCC(=O)c1ccc(OCC(=O)NCC2(N3CCCCC3)CCCCC2)cc1	i	-10%	62%	4.7µM*	-8%
O=C(NCCCN1CCOCC1)c1ccc(/C=C2\Oc3ccccc3N(Cc3ccccc3F)C2=O)cc1	nt	nt	-4%	8.3µM*	-30%
CCCCN(C)CC(O)Cn1cc(/C=C/C(=O)c2ccc(OCC)cc2)c2ccccc21 (stereo not given)	?	?	nt	?	5.2µM*
COc1ccc(Cl)cc1NC(=O)C(C)N1Cc2ccccc2C1=O (stereo not given)	0%	-14%	nt	nt	nt
N=c1n(CCN2CCCCC2)c2ccccc2n1CC(O)c1ccc(Cl)c(Cl)c1 (stereo not given)	?	11µM*	-6%	0.29µM*	nt
COCCNC(=O)c1cccc(OC2CCN(Cc3ccc(C(=O)OC)cc3)CC2)c1	i	-15%	30%	?	?
CC(C)Cc1ccc(CN2CCCC(NC(=O)c3cccc(-n4cnnc4)c3)C2)cc1 (stereo not given)	?	-29%	-19%	-22%	13µM*
Nc1[nH]c(=S)[nH]c(=O)c1N	-14%	-7%	nt	nt	nt
SMILES	VACV mCherry inh	Vaccinia Venus	AMA1 RON2 block	Pf growth 96h	Pf growth 48h
CCc1cccc(-n2nnc(-c3nsc(NC(=O)c4cccs4)n3)c2C)c1	-16%[7.34 µM]	-3%[7.34 µM]	nt	nt	nt
CN(C)c1ccc(/C=C2\C=Cc3ccccc32)cc1Cl	-15%	-16%	nt	nt	nt
Cc1ccc(C)c(N2CCN(C(=O)Nc3cn(CC(C)C)c(=O)c4ccccc34)CC2)c1	-25%	-21%	nt	nt	nt
COCCCNC(=O)c1c[nH]c2ccc(S(=O)(=O)N3CCc4ccccc43)cc2c1=O	?	?	-3%	5%	12µM*
CC(C)c1ccc(NC(=O)C2CCCN2S(=O)(=O)c2ccc3nc(-c4ccccc4)[nH]c3c2)cc1 (stereo not given)	-16%	-17%	nt	nt	nt
O=C1/C(=C\c2ccc(Cl)c(Cl)c2)CN(C(=O)CCN2CCOCC2)C/C1=C/c1ccc(Cl)c(Cl)c1	?	11µM*	-4%	nt	nt
CCOc1ccccc1C1c2[nH]c3ccccc3c2C[C@H]2C(=O)N(C3CCN(Cc4ccccc4)CC3)CC(=O)N12 (stereo not given in full)	-13%	-27%	-29%	0.74µM*	0.93µM*
CN(Cc1ccc(F)cc1)S(=O)(=O)c1nnc(NC(=O)c2ccccc2Cl)s1	-12%	-10%	nt	nt	nt
CCCCCCCCCCCC(=O)N(CCO)CCO	nt	nt	nt	4%	8%
COc1ccc(OCC(O)Cn2c(Nc3cccc(C)c3)nc3c2c(=O)n(C)c(=O)n3C)cc1 (stereo not given)	-24%	-11%	-6%	3.3µM*	2.3µM*
O=C(O)CSc1nc2sc3c(c2c(=O)n1-c1ccccc1)CCC3	2%	-20%	-20%	3%	5%
Fc1ccc(CCNc2ncnc3[nH]ncc23)cc1	?	-19%	17%	nt	nt
Cc1ccc(Cn2c(CN3CCC(C(=O)NCc4cccnc4)CC3)cc3ccccc32)cc1	-12%	-10%	nt	nt	nt
O=C(Nc1ccc(F)cc1)c1oc2ccccc2c1NC(=O)C12CC3CC(CC(C3)C1)C2	4%	3%	nt	nt	nt
COc1ccc(/C=C2\COc3ccccc3C2=O)cc1OC	i	-2%	?	-65%	15%
COc1ccc2c(c1OC)C(=O)O[C@H]2[C@@H]1c2cc3c(cc2CCN1C)OCO3	i	-19%	4%	15µM*!	-21%
O=C(c1ccc(Br)o1)N1CCC(Cc2ccccc2)CC1	i	-20%	?	-17%	13µM*
c1ccc(OCCN2CCOCC2)cc1	nt	nt	14µM*	?	1%
COC(=O)c1ccc(COc2ccc(-c3nnn(CC(N)=O)n3)cc2)cc1	-11%	7%	-10%	?	27%
CCOC(=O)C1(Cc2cccc(OC)c2)CCCN(C(=O)c2cc(C)on2)C1 (stereo not given)	i	-7%	-2%	6.6µM*	-15%

Source: PubChem BioAssay (National Center for Advancing Translational Sciences (NCATS))
